Assay results: a collection of fitness landscapes (doi:10.1038/s41467-024-54723-y)
Whole data set: some 18,000 sequences, median “TetR repression strength (sort-seq, GFP reporter)” near 0.23, cut for the highest 2% near 0.68. This excerpt belongs to a sample that is enriched for the highest values.

The sequences below were run against TetR (class B, Tn10) (UniProt P04483) (assay: TetR repression strength (sort-seq, GFP reporter) (relative to tetO2 = 1); higher = stronger repression). Conditions: E. coli.
TetR (class B, Tn10), sequence (P04483 whole entry): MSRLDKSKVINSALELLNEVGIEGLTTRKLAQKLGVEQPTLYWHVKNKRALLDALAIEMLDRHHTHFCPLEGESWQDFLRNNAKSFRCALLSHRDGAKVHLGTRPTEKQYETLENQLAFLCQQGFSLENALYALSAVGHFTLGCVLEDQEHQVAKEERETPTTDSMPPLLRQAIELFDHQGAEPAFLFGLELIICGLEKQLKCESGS
Procedure, shortened: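 In LB with 50 µg/mL chloramphenicol, E. coli SIG10-MAX holding a low-copy library with eight randomized operator positions between a constitutive promoter and sfGFP, plus constitutive TetR, grew for 5 h at 37 °C. FACS then sorted 10^6 cells into 13 fluorescence bins for Illumina sequencing of each bin. Repression strength equals the top bin index plus one less the read-weighted mean bin, normalized to the unaltered operator. Values from three independent transformations were averaged when reads were ≥30 in every replicate and the CV was ≤0.5.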
TCCCGCTAAGTAAGTGAGA gave a TetR repression strength of 0.00864. Sequence TCCCGCTAAGTGATAGAGA has a TetR repression strength of 0.69. TCCCTAATAGTCCTCGAGA showed a TetR repression strength of 0.385. TCCCTATCAGTGCGAGAGA gave a TetR repression strength of 0.452. Work on TCCCGTCCAGTGTGTGAGA yielded a TetR repression strength of 0.22. For TCCCTATCAGTCATTGAGA, the TetR repression strength was 0.708. For TCCCTCTTAGTTTGCGAGA, the TetR repression strength was 0.796. TCCCTATAAGTCATCGAGA showed a TetR repression strength of 0.687. Work on TCCCACAGAGTATGTGAGA yielded a TetR repression strength of 1.24. Work on TCCCTAGTAGTACGCGAGA yielded a TetR repression strength of 0.0159. TCCCTTATAGTGTAGGAGA was tested, and the TetR repression strength was 0.0398. TCCCTTCGAGTTCTGGAGA gave a TetR repression strength of 0.328. TCCCGTCTAGTTAAGGAGA showed a TetR repression strength of 0.811. Sequence TCCCTGCGAGTATTTGAGA has a TetR repression strength of 0.391. TCCCACCCAGTGGTAGAGA gave a TetR repression strength of 0.357. With TCCCTCCCAGTCGCGGAGA the TetR repression strength was 0.291. Work on TCCCGACAAGTAGCTGAGA yielded a TetR repression strength of 0.187. TCCCGATTAGTAGGGGAGA was tested, and the TetR repression strength was 0.844. TCCCGTAAAGTTCATGAGA gave a TetR repression strength of 1.21. Sequence TCCCTAGCAGTGAGAGAGA has a TetR repression strength of 0.376. For TCCCGTTCAGTGCTCGAGA, the TetR repression strength was 0.442. With TCCCCGCCAGTCTAGGAGA the TetR repression strength was 0.681. For TCCCATTCAGTTATAGAGA, the TetR repression strength was 0.596. TCCCCAGAAGTGATTGAGA gave a TetR repression strength of 1.1. Sequence TCCCCTTAAGTTAATGAGA has a TetR repression strength of 0.515. TCCCATTCAGTGATCGAGA was tested, and the TetR repression strength was 0.731. With TCCCGATCAGTAGACGAGA the TetR repression strength was 0.237. For TCCCAGGCAGTGTGTGAGA, the TetR repression strength was 0.207. TCCCGATCAGTGAACGAGA gave a TetR repression strength of 0.628. Work on TCCCCTTGAGTCTGAGAGA yielded a TetR repression strength of 0.333. TCCCACCAAGTACAGGAGA gave a TetR repression strength of 0.186. In the case of TCCCTAGTAGTGCAAGAGA, the TetR repression strength was 0.538. TCCCTTAAAGTATTCGAGA showed a TetR repression strength of 0.311. TCCCCCTAAGTGATAGAGA gave a TetR repression strength of 0.442. Sequence TCCCGGTCAGTAGGCGAGA has a TetR repression strength of 1.01. For TCCCTTCAAGTTTCAGAGA, the TetR repression strength was 0.837. Sequence TCCCTATCAGTGAGAGAGA has a TetR repression strength of 0.948. TCCCGGTCAGTGGTCGAGA gave a TetR repression strength of 0.633. Sequence TCCCTTGGAGTAGGGGAGA has a TetR repression strength of 0.274. For TCCCGACCAGTTTCGGAGA, the TetR repression strength was 0.0546. TCCCAGTAAGTAGCCGAGA was tested, and the TetR repression strength was 0.0168. Work on TCCCAGACAGTACTCGAGA yielded a TetR repression strength of 0.444. Sequence TCCCTCTCAGTACTAGAGA has a TetR repression strength of 0.283. TCCCGCAGAGTATGTGAGA showed a TetR repression strength of 0.171. For TCCCTATCAGTTATCGAGA, the TetR repression strength was 0.859. TCCCTGTTAGTGCGGGAGA gave a TetR repression strength of 0.226. TCCCATGGAGTGTTAGAGA was tested, and the TetR repression strength was 0.246. Work on TCCCTAGCAGTTGAGGAGA yielded a TetR repression strength of 0.0558. Work on TCCCGTCTAGTTGAGGAGA yielded a TetR repression strength of 0.24. Sequence TCCCCTCTAGTACGTGAGA has a TetR repression strength of 0.207. In the case of TCCCTCGCAGTGGATGAGA, the TetR repression strength was 0.323. With TCCCTCGGAGTCTGCGAGA the TetR repression strength was 0.522. With TCCCAGACAGTCATCGAGA the TetR repression strength was 0.368. Sequence TCCCAGAAAGTCAATGAGA has a TetR repression strength of 0.289. For TCCCATGAAGTAAGGGAGA, the TetR repression strength was 0.284. For TCCCGCAGAGTTGGCGAGA, the TetR repression strength was 0.186. With TCCCCAGGAGTGATGGAGA the TetR repression strength was 0.176. Sequence TCCCTGAGAGTGATCGAGA has a TetR repression strength of 0.0416. TCCCGAACAGTGTAGGAGA was tested, and the TetR repression strength was 0.0968. For TCCCCGAGAGTTGGGGAGA, the TetR repression strength was 0.104. TCCCCAATAGTAGATGAGA gave a TetR repression strength of 0.672. In the case of TCCCGGACAGTATATGAGA, the TetR repression strength was 0.304. For TCCCTGTCAGTGTCGGAGA, the TetR repression strength was 0.388. In the case of TCCCTGGAAGTGTTCGAGA, the TetR repression strength was 0.277. In the case of TCCCGCTAAGTTCCTGAGA, the TetR repression strength was 0.792. TCCCTATTAGTTGGGGAGA was tested, and the TetR repression strength was 0.483. TCCCGATAAGTTTACGAGA gave a TetR repression strength of 0.495. Work on TCCCGGATAGTGTCGGAGA yielded a TetR repression strength of 0.141. With TCCCGAGGAGTTGGCGAGA the TetR repression strength was 0.14. For TCCCGTGGAGTGTTCGAGA, the TetR repression strength was 0.914. In the case of TCCCTGGCAGTCGGGGAGA, the TetR repression strength was 0.473. TCCCATTTAGTCTGTGAGA gave a TetR repression strength of 0.192. Work on TCCCTTGGAGTCGGCGAGA yielded a TetR repression strength of 0.0727. With TCCCTTCTAGTTGGCGAGA the TetR repression strength was 0.281. TCCCGAACAGTGGGAGAGA gave a TetR repression strength of 0.231. For TCCCCGTGAGTACGTGAGA, the TetR repression strength was 0.226. With TCCCGGTCAGTGACAGAGA the TetR repression strength was 0.666. TCCCCGTAAGTACAGGAGA showed a TetR repression strength of 0.368. TCCCTTGTAGTCTTGGAGA was tested, and the TetR repression strength was 0.287. TCCCGGAAAGTTGTGGAGA showed a TetR repression strength of 0.275. With TCCCTGGCAGTGATAGAGA the TetR repression strength was 0.489. Work on TCCCGTGCAGTGCCCGAGA yielded a TetR repression strength of 0.361. Work on TCCCTGTCAGTGTGAGAGA yielded a TetR repression strength of 0.0482. With TCCCAGTCAGTGATCGAGA the TetR repression strength was 0.322. In the case of TCCCATTCAGTGCACGAGA, the TetR repression strength was 0.691. TCCCACGCAGTGGGGGAGA showed a TetR repression strength of 0.188. TCCCGAGCAGTGCTAGAGA gave a TetR repression strength of 0.661. For TCCCGGGTAGTCGAGGAGA, the TetR repression strength was 0.313. Work on TCCCTTAGAGTGAGGGAGA yielded a TetR repression strength of 0.0732. With TCCCTATCAGTCGTAGAGA the TetR repression strength was 0.557. Work on TCCCTATCAGTGCTGGAGA yielded a TetR repression strength of 0.86. Sequence TCCCTGTCAGTGCCAGAGA has a TetR repression strength of 0.324. TCCCATTTAGTGATCGAGA was tested, and the TetR repression strength was 0. With TCCCGCGGAGTGACGGAGA the TetR repression strength was 0.38. TCCCGCGGAGTCACTGAGA gave a TetR repression strength of 0.415. Work on TCCCATGTAGTATGCGAGA yielded a TetR repression strength of 0.327. TCCCAGGAAGTGATTGAGA showed a TetR repression strength of 0.266. In the case of TCCCGTCGAGTGAACGAGA, the TetR repression strength was 0.242. Sequence TCCCGGGTAGTTAATGAGA has a TetR repression strength of 1. In the case of TCCCGGGAAGTTGTGGAGA, the TetR repression strength was 1.1. TCCCTGCTAGTTAGGGAGA showed a TetR repression strength of 0.181. For TCCCAAAGAGTGGAGGAGA, the TetR repression strength was 0.388. TCCCGCGTAGTTAATGAGA was tested, and the TetR repression strength was 0.421. Work on TCCCGGGAAGTATTCGAGA yielded a TetR repression strength of 0.391. Sequence TCCCAGGGAGTCAGTGAGA has a TetR repression strength of 0.319. With TCCCGAGAAGTGCCAGAGA the TetR repression strength was 0.312. With TCCCTATCAGTGTCAGAGA the TetR repression strength was 0.958. TCCCGCAAAGTGAATGAGA showed a TetR repression strength of 0.207. TCCCAGGGAGTAAAGGAGA showed a TetR repression strength of 0.188. TCCCTGTAAGTGACGGAGA was tested, and the TetR repression strength was 0.796. TCCCGGTCAGTCTGTGAGA showed a TetR repression strength of 0.287. TCCCTATCAGTCCCAGAGA was tested, and the TetR repression strength was 1.18. TCCCAATCAGTGAAGGAGA showed a TetR repression strength of 0.671. TCCCGAGCAGTGTGAGAGA gave a TetR repression strength of 0.175. TCCCTGTGAGTGACGGAGA gave a TetR repression strength of 0.115. Sequence TCCCCCGCAGTCCCTGAGA has a TetR repression strength of 0.333. Work on TCCCTCATAGTATGTGAGA yielded a TetR repression strength of 0.257. TCCCCCCTAGTTGTGGAGA showed a TetR repression strength of 0.213. TCCCTGATAGTTTGAGAGA gave a TetR repression strength of 0.382. For TCCCCCACAGTTATAGAGA, the TetR repression strength was 0.524. For TCCCAAGAAGTAGGTGAGA, the TetR repression strength was 0.23. TCCCAACCAGTCCCGGAGA was tested, and the TetR repression strength was 0.12. Sequence TCCCGTGAAGTCGCTGAGA has a TetR repression strength of 0.168. In the case of TCCCGGTAAGTGATAGAGA, the TetR repression strength was 0.609. TCCCGGAGAGTATCAGAGA showed a TetR repression strength of 0.893. For TCCCAGTAAGTGGGGGAGA, the TetR repression strength was 0.196. Work on TCCCAGTGAGTGCTCGAGA yielded a TetR repression strength of 0.0229. TCCCTGTGAGTTTGGGAGA gave a TetR repression strength of 0.424. With TCCCATCCAGTGCTTGAGA the TetR repression strength was 0.267. Work on TCCCCAGAAGTCGTTGAGA yielded a TetR repression strength of 0.061.
